The source of these data is the supplement of paper PMC9694430.

Holding throughout (experiment): thermal shift delta Tm vs DMSO control; higher = stronger stabilization (binding)
Common to all, as to details: 12.5 µM; protein concentration 2 µM

Experiment [1] deals with LOC_OS01G01410-cb001. In short, it runs like this:
(§1)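 The melting temperature shift given here is a triplicate mean, measured against protein that received only DMSO. Melting temperatures came from Boltzmann fits of differential scanning fluorimetry data on E. coli-expressed, purified rice kinase domain constructs. Each 19.5 μl well contained 2 μM kinase, 100 mM potassium phosphate pH 7.5, 150 mM NaCl, 10% glycerol, 5 × SYPRO Orange and compound in DMSO. Plates were scanned from 25°C to 95°C at 0.05°C/s.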

Experiment [2] deals with LOC_OS01G02750-cb003. A digest of the protocol:
as §1

Experiment [3] deals with LOC_OS01G10900-cb004. In short, it runs like this:
as §1

For experiment [4], the system named is LOC_OS01G13800-cb001. A digest of the protocol: as §1
In experiment [5] the test system is LOC_OS01G14860-cb001. In short, it runs like this: as §1
Experiment [6] deals with LOC_OS01G21960-cb002. In short, it runs like this: as §1
For experiment [7], the system named is LOC_OS01G39600-cb002. In short, it runs like this: as §1
Experiment [8] relates to LOC_OS01G48390-cb002. In short, it runs like this:
as §1

The subject of experiment [9] is LOC_OS01G51400-cb002. A digest of the protocol:
as §1

Experiment [10] relates to T1, LOC_OS01G52050-cb004.
T1 sequence (whole entry): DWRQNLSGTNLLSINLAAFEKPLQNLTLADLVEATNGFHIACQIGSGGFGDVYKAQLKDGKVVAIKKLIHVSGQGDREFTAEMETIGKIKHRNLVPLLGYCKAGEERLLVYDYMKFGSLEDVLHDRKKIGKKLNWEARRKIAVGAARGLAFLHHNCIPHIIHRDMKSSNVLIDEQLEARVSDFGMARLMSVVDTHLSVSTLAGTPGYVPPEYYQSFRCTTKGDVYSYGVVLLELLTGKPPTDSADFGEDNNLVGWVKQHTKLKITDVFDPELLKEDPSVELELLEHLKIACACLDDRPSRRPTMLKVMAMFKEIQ
In short, it runs like this:
as §1

The test system of experiment [11] is LOC_OS01G57100-cb003. In short, it runs like this: as §1
The test system of experiment [12] is LOC_OS01G60330-cb001. In short, it runs like this: as §1
In experiment [13] the test system is LOC_OS01G60700-cb002. A digest of the protocol:
as §1

Experiment [14] deals with LOC_OS01G63280-cb003. A digest of the protocol: as §1
Experiment [15] relates to LOC_OS01G67340-cb003. A digest of the protocol: as §1
The test system of experiment [16] is LOC_OS01G70970-cb002. In short, it runs like this: as §1
For experiment [17], the system named is LOC_OS02G07810-cb001. In short, it runs like this:
as §1

Experiment [18] deals with LOC_OS02G08530-cb003. In short, it runs like this: as §1
The test system of experiment [19] is LOC_OS02G14120-cb001. In short, it runs like this: as §1
Experiment [20] deals with LOC_OS02G17970-cb001. A digest of the protocol:
as §1

For the molecule `COc1cc2nccc(Oc3ccc(NC(=O)Nc4cc(C)on4)c(Cl)c3)c2cc1OC` [Tivozanib (AV-951)], the “thermal shift delta Tm” value in experiment [1] stood at 1.87 °C; in experiment [2] it was 1.12 °C; in experiment [3] it was 1.76 °C; in experiment [4], 0.05 °C; in [5], 0.65 °C; in [6], 0.54 °C. The “thermal shift delta Tm” value is -0.67 °C in [7]; 1.22 °C in experiment [8]; -0.16 °C in [9]; 6.73 °C in experiment [10]; 1.99 °C in [11]; 1.29 °C in experiment [12]. For the same molecule, the “thermal shift delta Tm” value came to 0.04 °C in experiment [13]; 1.3 °C in [14]; 0.1 °C in experiment [15]; 0.66 °C in [16]; 0.91 °C in experiment [17]; 1.02 °C in experiment [18]. Further, the “thermal shift delta Tm” value in [19] came to 6.58 °C; in experiment [20] it was 0.14 °C.
As for `C=C(C)[C@@H]1CC[C@]2(C)CC[C@]3(C)[C@H](CC[C@@H]4[C@@]5(C)CC[C@H](O)C(C)(C)[C@@H]5CC[C@]43C)[C@@H]12` [Lupeol], the “thermal shift delta Tm” value in experiment [1] is 0.2 °C; in [2], 0.62 °C; in [3], 0.32 °C; in experiment [4] it was 0.74 °C; in experiment [5], 0.11 °C; in experiment [6], 0.67 °C. Also, the “thermal shift delta Tm” value in [7] is 0.07 °C; in experiment [8] it was -0.09 °C; in [9], -0.11 °C; in [10] it was 0.44 °C; in [11], 0.67 °C; in experiment [12], -0.59 °C. Besides, the “thermal shift delta Tm” value was 0.65 °C in experiment [13]; 0.13 °C in experiment [14]; 0.51 °C in [15]; -0.32 °C in experiment [16]; 1 °C in [17]; 0.21 °C in [18]. In addition, the “thermal shift delta Tm” value in [19] is -0.18 °C; in [20] it was -0.66 °C.
`CCn1cc(-c2ccnc3[nH]c(-c4cccc(CN(C)C)c4)cc23)c(-c2ccc(NC(=O)N(C)C)cc2)n1`: the “thermal shift delta Tm” value in experiment [1] was 0.68 °C; in experiment [2] it was 2.48 °C; in [3] it was 1.01 °C; in [4] it was 0.47 °C; in experiment [5], 2.81 °C; in [6] it was 0.73 °C. Besides, the “thermal shift delta Tm” value in experiment [7] is 0.91 °C; in experiment [8] it was 1.28 °C; in [9], 0.51 °C; in experiment [10] it was 0.87 °C; in experiment [11], 1.51 °C; in [12], 0.61 °C. Also, the “thermal shift delta Tm” value stood at 1.18 °C in experiment [13]; 2.91 °C in [14]; 0.66 °C in experiment [15]; 0.18 °C in [16]; 0.49 °C in [17]; 1.02 °C in experiment [18]. For the same molecule, the “thermal shift delta Tm” value came out at 6.39 °C in [19] and 1.01 °C in experiment [20].
On to `Oc1c2ccccc2c2c3c(cccc13)N=N2`, for which the “thermal shift delta Tm” value amounted to 3.59 °C in [1]; 5.55 °C in experiment [2]; 3.61 °C in experiment [3]; 0.39 °C in experiment [4]; 2.06 °C in experiment [5]; 2.7 °C in experiment [6]. Besides, the “thermal shift delta Tm” value in experiment [7] was found to be 1.16 °C; in experiment [8] it was 5.42 °C; in [9], 0.42 °C; in [10] it was 7.57 °C; in experiment [11], 1.83 °C; in [12], 9.76 °C. Besides, the “thermal shift delta Tm” value in [13] was found to be 1.18 °C; in [14], 2.18 °C; in experiment [15], 6.47 °C; in experiment [16] it was 6.02 °C; in experiment [17] it was 1.65 °C; in [18], 3.38 °C. For the same molecule, the “thermal shift delta Tm” value was determined as 5.57 °C in [19] and 0.82 °C in [20].
Turning to `CN1CCN(S(=O)(=O)c2ccc(-c3cnc(N)c(C(=O)Nc4cccnc4)n3)cc2)CC1`, the “thermal shift delta Tm” value in experiment [1] worked out at 4.52 °C; in experiment [2], 1.3 °C; in experiment [3] it was 0.3 °C; in experiment [4] it was 0.58 °C; in [5], 7.62 °C; in [6], 1.87 °C. Moreover, the “thermal shift delta Tm” value was 0.71 °C in experiment [7]; 0.96 °C in [8]; -0.02 °C in [9]; 1.17 °C in [10]; 1.13 °C in experiment [11]; 1.53 °C in experiment [12]. The “thermal shift delta Tm” value is 1.31 °C in [13]; 0.13 °C in [14]; 0.5 °C in experiment [15]; 1.05 °C in experiment [16]; 0.28 °C in [17]; 1.13 °C in experiment [18]. The “thermal shift delta Tm” value in experiment [19] was 2.21 °C; in experiment [20], -0.31 °C.
Consider `CC[C@@H]1C(=O)N(C)c2cnc(Nc3ccc(C(=O)N[C@H]4CC[C@H](N5CCN(CC6CC6)CC5)CC4)cc3OC)nc2N1C(C)C` [Volasertib (BI 6727)], for which the “thermal shift delta Tm” value in experiment [1] was 0.74 °C; in experiment [2], 0.38 °C; in [3], 0.15 °C; in experiment [4], 0.22 °C; in experiment [5], 0.21 °C; in experiment [6] it was 0.37 °C. For the same molecule, the “thermal shift delta Tm” value in experiment [7] is 0.25 °C; in experiment [8], 0.32 °C; in [9] it was 0.11 °C; in experiment [10], 0.22 °C; in experiment [11], 1.58 °C; in [12], 2.49 °C. Besides, the “thermal shift delta Tm” value was determined as 0.62 °C in experiment [13]; 0.08 °C in experiment [14]; 1.23 °C in [15]; 0.17 °C in [16]; 0.23 °C in experiment [17]; 1.87 °C in experiment [18]. Further, the “thermal shift delta Tm” value was -0.05 °C in experiment [19] and 0.41 °C in experiment [20].
